This is a sample that favours compounds with a hit; in the whole collection about 21% have one here.
ELG1 repair inh: blocks ELG1-dependent DNA repair in HEK293T cells | HEK293T ELG1-luciferase reporter, luminescence, 16 h; DNA damage induced by 5-fluorouridine | Potency, µM (doses to about 46.1 µM), inactives show at the top dose activity change, negative = inhibition, actives largely listed as inhibitors | 330,000 tested, 2.3% active | AID 504467; also: potency is read from the fitted curve at half-maximal effect; nearly all actives have a fitted effect of over 55% in size
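HEK293T cells expressing luciferase-tagged ELG1 (2,000/well) received 5-Fluorouridine plus compound or DMSO for 16 hr at 37 °C. Luciferase was read by ONE-Glo luminescence after 30 min at room temperature.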
TDP1 cell noCPT: qHTS for Inhibitors of human tyrosyl-DNA phosphodiesterase 1 (TDP1): qHTS in cells in absence of CPT; Potency, µM (doses to about 46.2 µM), for the others: top-dose activity change, negative = growth inhibition, usual class: inhibitors; AID 686978, 2013; DT40 Tdp1-/- hTDP1 cells, no CPT, ATP luminescence, 48 h; 420,000 tested, 15% active; also: potency is read from the fitted curve at half-maximal effect; nearly all actives have a fitted effect of over 55% in size
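Seeded 400 DT40-hTDP1 cells/well (vehicle DMSO, no 20 nM CPT); pinned compounds; ≥48 hr at 37 °C; CellTiter-Glo luminescence as viability measure.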
VP16 counter: counter-screen for ROR gamma inhibitors: Gal4-VP16 reporter; Drosophila S2 Gal4-VP16 UAS-luciferase, luminescence, 20 h; Potency, µM (highest dose often 53.6 µM), without a hit: top-dose activity, negative = inhibition, most hits filed as inhibitors; 310,000 tested, 3.5% active;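 also: Gal4-VP16 expression switched on by copper sulfate through the metallothionein promoter; potency is read from the fitted curve at half-maximal effect; nearly all actives have a fitted effect of over 50% in size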
TDP1 cell CPT: DT40-hTDP1 cell growth loss with CPT | chicken DT40 Tdp1-/-;hTDP1 cells + 20 nM CPT, ATP luminescence, 48 h | Potency, µM (highest dose often 46.2 µM), for inactives: at the highest dose activity change, negative = growth inhibition, actives largely listed as inhibitors | 420,000 tested, 12% active | AID 686979; also: potency is read from the fitted curve at half-maximal effect; nearly all actives have a fitted effect of over 55% in size
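Chicken DT40 Tdp1-/- cells stably complemented with human TDP1 were seeded at 400 cells/well in medium containing 20 nM camptothecin, exposed to pin-transferred compounds, and grown at 37 °C for at least 48 hr. Viability was read as ATP luminescence.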
IL-1B inflam inh: blocks inflammasome-driven IL-1 beta release. THP-1 LPS/ATP IL-1B secretion, AlphaLISA, 16 h; hits give low values. activity change, % at 57.5 µM. 360,000 tested, 4.7% active; in the data active = activity change below about -50%; inconclusive = mostly about -30% to -49%
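Secreted IL-1B measured by AlphaLISA bead assay after 16 h compound exposure of THP-1 cells; compounds (final up to 57.5 uM) added 1 h before LPS (250 ng/mL) and ATP (1.25 mM) stimulation; lower signal means less secretion.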
RORg inh: ROR gamma (mouse) transcription inhibition; 310,000 tested, 5.4% active; Potency, µM (top dose mostly 53.6 µM), without a hit: at the top dose activity change, negative = inhibition, usual class: inhibitors; Drosophila S2 Gal4-RORgamma UAS-luciferase reporter, 20 h; also: potency is read from the fitted curve at half-maximal effect; nearly all actives have a fitted effect of over 60% in size
Target sequence (P51450 whole entry, looked up, the tested form may be a part): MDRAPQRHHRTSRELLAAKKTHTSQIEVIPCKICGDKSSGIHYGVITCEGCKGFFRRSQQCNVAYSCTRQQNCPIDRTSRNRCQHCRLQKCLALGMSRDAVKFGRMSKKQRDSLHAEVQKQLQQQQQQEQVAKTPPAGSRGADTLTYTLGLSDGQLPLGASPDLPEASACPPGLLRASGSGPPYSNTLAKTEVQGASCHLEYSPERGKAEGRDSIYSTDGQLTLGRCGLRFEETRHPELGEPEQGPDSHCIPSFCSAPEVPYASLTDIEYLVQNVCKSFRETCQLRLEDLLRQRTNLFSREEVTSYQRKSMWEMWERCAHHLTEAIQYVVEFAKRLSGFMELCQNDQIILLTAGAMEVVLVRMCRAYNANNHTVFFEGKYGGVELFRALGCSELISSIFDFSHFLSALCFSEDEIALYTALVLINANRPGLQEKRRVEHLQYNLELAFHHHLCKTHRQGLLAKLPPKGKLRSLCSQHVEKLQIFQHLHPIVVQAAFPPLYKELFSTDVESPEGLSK
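Luminescence from a UAS-regulated Photinus luciferase reporter in stably transfected Drosophila Schneider cells is measured; decreased signal marks ROR gamma inhibition. Fusion expression is induced by 700 uM copper sulfate for 20 hr.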
The depositor's hits bear a star; ? = inconclusive; / = no result shown; [ ] = dose if it differs, or a comment. Unless noted, calls follow the shape of the dose curve; as a rule, active = well fitted curve in the direction sought with a large enough effect; inconclusive = small, poorly fitted or top-dose-only effect, or another doubt; inactive = no such curve, though single readings can be large; an effect the other way counts as inactive or inconclusive. % is scaled to controls: 0 for no effect and ±100 for the full control effect.

SMILES | ELG1 repair inh | TDP1 cell noCPT | VP16 counter | TDP1 cell CPT | IL-1B inflam inh | RORg inh
COc1ccc(CCNC(=O)CCNC(=O)c2ccco2)cc1 | 1% | -8% | 0% | -10% | 13 | -2%
CC(C)(C)c1nnc(NS(=O)(=O)c2ccc([N+](=O)[O-])cc2)s1 | -10% | -20% | 7% | -6% | 11 | ?
CC(C)OCCCN1CN(S(=O)(=O)c2ccccc2)c2nc3ccccc3nc21 | 16% | ? | -4% | -13% | -27 | 19%
Cc1ccc2c(CC(=O)Nc3ccc4nc(N5CCOCC5)sc4c3)coc2c1 | / | ? | / | -30% | 40 | /
NC(=O)COc1ccc(/C=N/NS(=O)(=O)c2ccccc2)cc1 | 6% | 7% | 12%[10 µM] | 1% | 14 | -9%
CCS(=O)c1ccccc1C(=O)OCC(=O)Nc1ccc2ccccc2c1 (stereo not drawn) | -22% | ? | / | -29% | -17 | /
COc1ccc(CC(=O)N(c2ccccc2)c2nc(C)cs2)cc1 | -12% | 13µM* | ? | 18µM* | ? | 42%
CCCOc1ccc(C2c3c(-c4ccccc4O)n[nH]c3C(=O)N2CCCOCC)cc1OCC (stereo not drawn) | / | ? | / | 23µM* | / | /
Cc1cccc(C(=O)NCC(=O)N2CCN(c3ccc(Cl)cc3)CC2)c1 | ? | ? | -1% | ? | -12 | -17%
O=C(O)CN1C(=O)NC2(CCCc3ccccc32)C1=O (stereo not drawn) | 4% | -13% | -14% | 16% | -7 | -1%
CCOC(=O)c1ccccc1NC(=S)N1CCN(C(=O)c2ccco2)CC1 | ? | ? | 4% | ? | 16 | -10%
COC(=O)c1c(C)oc2ccc(N(C(=O)Oc3ccccc3)S(=O)(=O)c3ccc(Cl)c([N+](=O)[O-])c3)cc12 | -27% | 21µM* | -3% | ? | -105* | 5%
CC(C)C[C@H]1CNC(=S)N1C[C@H]1CCCN1C[C@H](Cc1ccc(O)cc1)N1C[C@H](Cc2ccc(O)cc2)N(CC2CCCCCC2)C1=S | / | 6.5µM* | / | 4.6µM* | ? | /
NC(N)=N/N=C/c1ccc(OCc2ccc(Cl)cc2)cc1 | ? | ? | 7.1µM* | 21µM* | -94* | ?
FC(F)(F)c1cc(CCN2CCNC[C@@H]2c2ccccc2)cc(C(F)(F)F)c1 | 15% | ? | / | 16µM* | ? | /
Cc1ccc(C2=NC(C)(C)NC2=O)cc1 | 8% | -15% | 0% | -3% | -1 | -10%
O=[N+]([O-])c1cc(-c2csc(NCCc3nc4cc(Cl)c(Cl)cc4n3CCCO)n2)ccc1Cl | / | ? | / | 16µM* | ? | /
COc1ccc(NC(=O)CC2SC(=Nc3ccccc3)NC2=O)cc1 (stereo not drawn) | -3% | ? | ? | ? | -25 | ?
C[N+]1(CC(=O)c2ccc3ccccc3c2)CCOCC1 | / | -4% | / | 8% | / | /
O=C(c1cccc(Cl)c1)N1CCC(=O)N(C(CO)Cc2ccccc2)CC1 (stereo not drawn) | / | -10% | / | -21% | 13 | /
CC(C)c1nc(SCC(=O)N2CCCCCC2)c2c(=O)n(C)c(=O)n(C)c2n1 | ? | ? | -7% | ? | -1 | -4%
CC(c1ccon1)N(C)Cc1cn(C)nc1-c1ccc2c(c1)OCCO2 (stereo not drawn) | 0% | 0% | 1% | 11% | 28 | 0%
O=C1CC(c2cccc(Cl)c2)Cc2nc(N3CCOCC3)ncc21 (stereo not drawn) | ? | 21µM* | -11% | ? | 13 | -20%
CC(C)C(N)c1csc(NC(=O)Nc2cccc(Cl)c2)n1 (stereo not drawn) | / | 21µM* | / | ? | ? | /
Cc1cc(F)ccc1S(=O)(=O)N1CCCOC1CNC(=O)C(=O)NCc1cccnc1 (stereo not drawn) | 2% | 1% | -6% | -3% | 4 | -7%
SMILES | ELG1 repair inh | TDP1 cell noCPT | VP16 counter | TDP1 cell CPT | IL-1B inflam inh | RORg inh
CCOC(=O)c1c(CN2CCN(c3ccccc3)CC2)oc2ccc(O)cc12 | -27% | ? | 8% | ? | 67 | -7%
NC(=O)CC(NC(=O)c1ccc(Br)cc1)c1ccc(N2CCN(c3ccc(F)cc3)CC2)c([N+](=O)[O-])c1 (stereo not drawn) | -18% | 23µM* | -13% | 26µM* | -10 | ?
Brc1ccc(CSc2nnc(-c3ccccn3)n2Cc2ccco2)cc1 | -23% | 8.2µM* | ? | 15µM* | 0 | ?
NC(=S)NC(=O)/C=C/c1ccccc1 | ? | ? | ? | -10% | -96* | 7.9µM*
COCCn1c(SCC(=O)Nc2cc(C)on2)nc2cc(Cl)ccc2c1=O | 3% | ? | / | -5% | 0 | /
CCCCCCCCCCOC(=O)NC1CCS(=O)(=O)C1 (stereo not drawn) | 23µM* | 21µM* | ? | ? | -4 | ?
COc1ccccc1C(=O)N1CCN(C(=O)c2oc3c(C)c(C)ccc3c2C)CC1 | / | 16µM* | / | ? | -27 | /
Cc1ccc(S(=O)(=O)Nc2cccc(-c3ccc(N4CCCCCC4)nn3)c2)cc1C | ? | 23µM* | -4% | ? | -3 | -5%
CCC(C)c1ccccc1NC(=O)Cc1coc2cc3c(cc12)CCC3 (stereo not drawn) | 7% | 18µM* | -19% | ? | -13 | 8%
Cc1cccc(C(=O)N2[C@@H](C(C)C)COc3cc(Br)ccc3S2(=O)=O)c1 | / | ? | / | ? | -3 | /
O=C(c1cc(-c2cccs2)nc2ccccc12)N1CCN(c2ccccc2O)CC1 | ? | ? | -14% | ? | -67* | ?
CC1CCN(C(=O)c2ccc(Br)c(S(=O)(=O)N3CCOCC3)c2)CC1 | -3% | ? | -7% | -4% | 2 | 1%
Cc1nn(-c2ccccc2)c(C)c1NC(=O)COC(=O)c1cc(Br)ccc1O | -16% | -14% | / | -4% | -14 | /
CCC1Nc2ncnc(N3CCN(c4ccccc4)CC3)c2N(Cc2ccc(C)cc2)C1=O (stereo not drawn) | 8% | ? | / | ? | 10 | /
Cc1coc2c(C)c3oc(=O)c(CCC(=O)N4CCCCC4)c(C)c3cc12 | / | 16µM* | / | 13µM* | / | /
CCCCCCCCN1C(=O)[C@H](CC(=O)N2CCCC2)C[C@@]2(C(=O)OC)CC(C)(C)CC=C12 | / | ? | / | 9.2µM* | -5 | /
Cc1ccc(-c2c[nH]c(=S)n2-c2ccccc2F)cc1 | -8% | 23µM* | 5µM* | ? | -2 | 1.6µM*
Cc1ccc(NCCC(=O)c2cccs2)cc1 | ? | 5.2µM* | 4% | 2.9µM* | -7 | -45%
COc1cccc(NC(=O)CN2CCC(NC(=O)c3ccccc3C)CC2)c1 | / | -2% | / | -8% | -7 | /

Screening results: PubChem BioAssay, National Center for Advancing Translational Sciences (NCATS)
